In the library only some 2.4% were active in any assay of this set; here they are far more common.
D2 PAM-1 = positively modulates the human D2 dopamine receptor allosterically | hit rate 0.34% among 340,000 | potentiation, % at 10 µM | P14416 | HEK293 T-REx D2, calcium flux, EC20 dopamine potentiation;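 active means potentiation over 3 SD above the plate norm, cut at about 30% in these data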; further: 0% is about no effect
Target sequence (P14416 whole entry, looked up): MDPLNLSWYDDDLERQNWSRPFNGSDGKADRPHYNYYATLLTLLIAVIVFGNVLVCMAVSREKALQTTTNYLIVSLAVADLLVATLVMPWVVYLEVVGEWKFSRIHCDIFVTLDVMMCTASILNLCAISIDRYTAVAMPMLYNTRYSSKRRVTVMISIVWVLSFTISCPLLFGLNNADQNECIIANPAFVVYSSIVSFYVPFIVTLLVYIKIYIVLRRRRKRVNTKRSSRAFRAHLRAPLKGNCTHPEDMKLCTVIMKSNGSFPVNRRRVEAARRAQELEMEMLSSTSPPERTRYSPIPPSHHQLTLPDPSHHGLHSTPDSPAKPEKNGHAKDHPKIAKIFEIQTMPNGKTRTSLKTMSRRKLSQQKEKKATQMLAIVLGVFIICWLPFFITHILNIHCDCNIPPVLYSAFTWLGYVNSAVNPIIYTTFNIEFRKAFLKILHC
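Calcium flux readout, no-wash dye, 1 read/s. Inducible HEK293 Trex D2 line, overnight 30 C. Compound alone 180 s (agonist flags), then EC20 dopamine, another 180 s to score potentiation.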
D2 ag-1 = agonists of human D2 dopamine receptor (beta-arrestin). P14416. DiscoveRx PathHunter D2 beta-arrestin, luminescence, 90 min; 100% = 57 uM dopamine signal. activation, % (test concentration not listed). hit rate 0.084% among 360,000. AID 624465; in the data active means activation above about 40%; inconclusive means between about 15% and that limit
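DiscoveRx PathHunter D2 beta-arrestin cells (2,100/well) attached overnight, then compound-stimulated 90 min at 37 C in HBSS/10 mM HEPES/0.1% Tween-20 buffer; beta-galactosidase complementation read by luminescence after 1 h at ambient temperature. Dopamine 57 uM final (EC100) as control.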
D2 antag = D2 dopamine receptor (human) antagonism; HEK293 TREx D2 cells, calcium flux, dopamine EC80; inhibition, % at 10 µM; hit rate 2% among 340,000; AID 485344; in the data active means inhibition above about 30%; inactive means below that, where a call was filed; further: 0% is about no effect
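Read-out: kinetic calcium fluorescence (1 cycle/s) in inducible HEK293 T-REx D2 cells after an EC80 dopamine addition that followed 180 s compound preincubation. Loss of the dopamine response indicates antagonism.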
D2 PAM-2 = human D2 receptor positive allosteric modulation | P14416 | DiscoveRx D2 beta-arrestin cells, luminescence, 90 min; 100% = 57 uM dopamine signal | potentiation, % (no concentration beside the values) | hit rate 0.23% among 360,000; in the data active means potentiation above about 50%; inconclusive means mostly about 30% to 49%
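D2 cells co-treated with compound plus 50 nM dopamine (EC20) for 90 min at 37 deg C to detect potentiation. Beta-arrestin recruitment was read as enzyme-fragment luminescence after 1 h at ambient temperature. Full response was set by 57 uM dopamine.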
D2 ag-2 = agonists of human D2 dopamine receptor | HEK293 T-REx D2 cells, calcium flux agonist mode | activation, % at 2 µM | hit rate 0.53% among 340,000 | AID 485358;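 active means activation over 3 SD above normal in the single-dose calcium agonist read, cut at about 30% in these data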; further: 0% is about no effect
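Tetracycline-induced HEK293 Trex cells with D2 receptor force-coupled to calcium signaling, plated overnight at 30 C and loaded with no-wash calcium dye. Calcium flux read kinetically for 180 s after compound addition; responses flag agonists.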
D3 arrestin ag = activates human D3 dopamine receptor beta-arrestin recruitment | AID 720506 | DiscoveRx D3 beta-arrestin cells, luminescence, 90 min | shares compounds with D2 ag-2 | Potency, µM (highest dose often 76.9 µM), for the others: at the highest dose activation, most hits filed as activators | hit rate 4% among 2,300;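 further: potency means the concentration at half of the fitted maximal effect; 100% = dopamine control response; nearly all actives have a fitted effect of over 70% in size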
D2 ag-3 = counter-screen for D3 agonists: human D2 dopamine receptor agonism. shares compounds with D2 ag-2. DiscoveRx PathHunter D2 beta-arrestin, luminescence, 90 min; response scale: percent relative to full dopamine signal. Potency, µM (series often up to 76.9 µM), without a hit: at the highest dose activation, actives largely listed as activators. hit rate 5.9% among 2,300. AID 720507; further: potency means the concentration at half of the fitted maximal effect; % of control where 0% means no effect; nearly all actives have a fitted effect of over 70% in size
* hit, by the source's call; ? = inconclusive; · = no result shown. Unless noted, the call rests on the fitted dose curve; in most records, active means well fitted activation curve with a large enough effect; inconclusive means small, poorly fitted or top-dose-only effect; inactive means flat fitted curve, though single readings scatter.

SMILES	D2 PAM-1	D2 ag-1	D2 antag	D2 PAM-2	D2 ag-2	D3 arrestin ag	D2 ag-3
CCOc1cc(C(=O)N(Cc2nc(-c3ccc(C)cc3)no2)C(C)C)cc(OCC)c1OCC	-1.5	·	·	·	0.6	·	·
Cc1ccccc1NC(=O)CN1CCc2ccccc2C1	-24.1	?	40.1*	-12.2	67.9*	?	?
O=C(CCN1C(=O)COc2ccccc21)NCCCN1CCN(c2ccccc2F)CC1	-26.3	13.8	82.0*	-13.8	69.2*	17.1%	19.2%
C/C(=C\c1ccccc1)CN1CCN(c2ccccc2F)CC1	-29.1	10.8	66.9*	-10.1	17.7	-13.6%	8.7%
COc1cccc(-n2cc(CNCc3c(C(=O)N(C)C)nc4ccc(Cl)cn34)cn2)c1	-21.0	-2.6	·	-21.8	·	10.2%	-0.2%
Cc1cc(C(=O)NNc2ccc(F)cc2F)no1	-19.3	5.8	8.5	-6.0	49.0*	-1.7%	-1.4%
CCOC(=O)N1CCC(NCCNC(=O)c2ccccc2Cl)CC1	3.1	1.8	56.3*	-1.4	-0.2	-14.2%	12.1%
CN=c1scc(C)n1/N=C/c1cc(Br)c(O)c(OC)c1	-4.3	0.8	-30.6	5.2	1.4	·	·
Cc1ccc2c(c1)c(=O)c(Br)c(C)n2Cc1ccccc1	-5.0	-4.7	56.3*	-17.5	0.1	·	·
C=CCn1c(COc2ccc(Cl)cc2)nnc1SCC(=O)Nc1ccc(S(N)(=O)=O)cc1	-17.4	1.1	0.8	-9.5	59.0*	1.9%	-2.8%
Nc1nc(N)c(S(=O)(=O)c2ccccc2)c(Nc2ccc(F)cc2)n1	-0.6	·	·	·	-0.5	·	·
Cc1cccc(N2CCN(Cc3cn(C)nc3-c3ccccc3F)CC2)n1	-24.0	?	30.4*	-7.4	51.4*	1.2%	17.5%
CCOc1ccccc1NC(=O)Nc1ccc2c(c1)OCO2	-10.1	-5.0	-3.9	-26.2	0.1	·	·
COc1ccc(NS(=O)(=O)c2cccc(C(=O)NNC(=O)c3ccc(C)o3)c2)cc1	-10.7	-1.6	-4.8	-2.5	0.1	2.5%	1.8%
COc1ccc2nc3ccccc3nc2c1NC(=O)c1ccc(Cl)cc1Cl	-3.2	-7.5	6.1	-25.0	29.4	-5.8%	15.2%
COc1ccccc1C(=O)Nc1cc(Cl)ccc1O	-3.6	1.3	3.7	-6.2	0.5	·	·
OC(CNCCc1ccccc1)COc1ccc(OCC(O)CNCCc2ccccc2)cc1 (stereo not given)	·	3.8	·	-8.3	·	11.1%	10.0%
COC(=O)c1ccccc1NC(=O)Cn1c(=O)n(CCCCC(=O)NCc2ccc3c(c2)OCO3)c(=O)c2ccccc21	2.2	·	·	·	0.8	·	·
Cc1ccc(Cn2c(=O)c3ccccc3n3c(-c4cccc(O)c4)nnc23)cc1	·	·	·	·	1.8	·	·
CCC(C)NC(=O)CSc1nc2n[nH]c(C)c2c(=N)n1-c1ccc(C)c(Cl)c1 (stereo not given)	-10.8	·	·	·	0.0	·	·
CCCC(=O)Nc1nnc(SCc2cc(=O)n3ccccc3n2)s1	3.2	·	·	·	-1.0	·	·
COc1ccc(NC(=O)c2c(C(=O)Nc3ccccc3)sc3nc(C)cc(=O)n23)cc1	-13.6	·	·	·	-0.6	·	·
O=S(=O)(NCC(c1ccc2c(c1)OCO2)N1CCN(c2ccccc2)CC1)c1ccccc1 (stereo not given)	-27.8	?	80.5*	9.6	71.3*	12.8%	?
CCCCNC(=O)C(CC)(ONc1ccccc1C(F)(F)F)c1ccccc1 (stereo not given)	7.1	-3.1	-10.3	-15.8	0.5	-3.3%	8.8%
COc1ccc2oc(C(=O)Nc3cccc(S(=O)(=O)N4CCOCC4)c3)c(C)c2c1	-2.8	1.0	-3.9	5.3	-0.2	2.7%	-2.0%
SMILES	D2 PAM-1	D2 ag-1	D2 antag	D2 PAM-2	D2 ag-2	D3 arrestin ag	D2 ag-3
C[C@H](NC(=O)c1nc[nH]c1C(=O)N[C@@H](C)c1ccccc1)c1ccccc1	19.2	-2.5	-2.8	-3.6	0.2	·	·
O=C(CSC1=NCCN1)Nc1ccccc1[N+](=O)[O-]	-17.0	-8.9	-4.7	-14.9	-0.4	·	·
CCN(CC)S(=O)(=O)c1ccc(NC(=O)c2cc(C(=O)OC)cc([N+](=O)[O-])c2)cc1	-19.3	3.4	-0.3	5.3	46.4*	9.0%	4.0%
O=C(O)C1C2C=CC(C2)C1C(=O)NCCc1ccccc1 (stereo not given)	-12.2	8.4	22.7	15.0	52.7*	-0.1%	0.3%
COCC1CCN(C(=O)c2cc(COc3ccc(OC)c4ccccc34)on2)C1 (stereo not given)	·	2.2	·	23.5	·	·	·
COc1cc(/C=N/NC(=O)C(C)Nc2n[nH]c(=O)[nH]c2=O)ccc1O (stereo not given)	·	-3.6	·	-4.1	·	·	·
CC(C)(C)c1ccc(OCC(O)CN2CCN(c3ccccn3)CC2)cc1 (stereo not given)	-21.4	?	86.6*	55.5*	86.0*	?	15.8µM*
CCOC(=O)C1CCN(CC(=O)Nc2c(C(=O)OC)[nH]c3cccc(Cl)c23)CC1	-9.1	1.0	13.5	-15.2	25.6	8.7%	4.7%
CCOc1ccccc1Oc1nc(C)nc2c1oc1ccccc12	-8.6	·	·	·	-0.4	·	·
CN1CC[n+]2c(CN3C(=O)c4ccccc4C3=O)csc21	3.3	-1.3	45.2*	-2.7	0.5	·	·
Cc1ccccc1-c1noc(-c2ccc(NCc3cccnc3)c([N+](=O)[O-])c2)n1	13.4	·	·	·	-1.7	·	·
O=C(CCC(=O)N1CCSc2ccccc21)NCc1ccccc1Cl	·	·	·	·	0.2	·	·
Cc1ccc2c(CN3CCN(C(=O)c4ccc(F)cc4)CC3)cc(=O)oc2c1	-6.6	·	·	·	-0.4	·	·
O=C(NCCS(=O)(=O)N1CCCCCC1)c1ccc(F)cc1	0.0	-5.2	8.4	-2.9	0.8	·	·
COc1ccc(NC(=O)CN(C)C(=O)C2CSC3(C)CCC(=O)N23)cc1 (stereo not given)	0.1	-3.3	-10.1	5.9	0.5	-3.3%	0.7%
COCCNCCCOc1ccc(Cl)cc1Br	-22.7	-2.3	-1.7	-14.8	0.6	·	·
